One assay relates to MAP3K15. As to conditions: concentration: 1 μM,replicates: in singlicate; n = 1.
The next assay deals with MAP3K1. The following applies: concentration: 1 μM,replicates: in singlicate; n = 1.
The test system of a further assay is MAP3K2. The following applies: concentration: 1 μM,replicates: in singlicate; n = 1.
The next assay concerns MAP3K3. As to conditions: concentration: 1 μM,replicates: in singlicate; n = 1.
The subject of a further assay is MAP3K4. The following applies: concentration: 1 μM,replicates: in singlicate; n = 1.
A further assay concerns MAP4K2. As to conditions: concentration: 1 μM,replicates: in singlicate; n = 1.
Another assay concerns MAP4K3. As to conditions: concentration: 1 μM,replicates: in singlicate; n = 1.
The next assay has as its system MAP4K4. The following applies: concentration: 1 μM,replicates: in singlicate; n = 1.
Another assay concerns MAP4K5. The following applies: concentration: 1 μM,replicates: in singlicate; n = 1.
In another assay the test system is MAPKAPK2. The following applies: n = 1.
A further assay concerns MAPKAPK5. As to conditions: concentration: 1 μM,replicates: in singlicate; n = 1.
Another assay relates to MARK1. As to conditions: concentration: 1 μM,replicates: in singlicate; n = 1.
A further assay has as its system MARK2. The following applies: concentration: 1 μM,replicates: in singlicate; n = 1.
The next assay has as its system MARK3. As to conditions: concentration: 1 μM,replicates: in singlicate; n = 1.
The next assay concerns MARK4. The following applies: concentration: 1 μM,replicates: in singlicate; n = 1.
For another assay, the system named is MAST1. As to conditions: concentration: 1 μM,replicates: in singlicate; n = 1.
Another assay deals with T1, MEK1.
T1 construct: gene MAP2K1
As to conditions: concentration: 1 μM,replicates: in singlicate; n = 1.

For a further assay, the system named is T2, MEK2.
T2 construct: gene MAP2K2
The following applies: concentration: 1 μM,replicates: in singlicate; n = 1.

The test system of a further assay is T3, MEK3.
T3 construct: gene MAP2K3
The following applies: concentration: 1 μM,replicates: in singlicate; n = 1.

For another assay, the system named is T4, MEK4.
T4 construct: gene MAP2K4
The following applies: concentration: 1 μM,replicates: in singlicate; n = 1.

Where [1] appears, read: concentration: 1 μM,replicates: in singlicate.

The text below walks through data of publication PMC5540273 (PLoS ONE, 2017).

Like-named read-outs stand apart in the source and are kept apart here.
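Also: KINOMEscan kinase panel screen.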

On to `C[C@@H]1CNc2c(sc3ccc4nc(-c5ccncc5)ccc4c23)C(=O)N1`, for which the “%Inh” value with MAP3K15 is on record as 52%; with MAP3K1 it was 0%; with MAP3K2 it was 0%; in the assay with MAP3K3 it was 5%; in the assay on MAP3K4 it was 0%; with MAP4K2 it was 70%. The “%Inh” value is given as 1% in the assay on MAP4K3; 0% in the assay with MAP4K4; 0% with MAP4K5; 97.1% in the assay with MAPKAPK2 (1 µM); 100% in the assay with MAPKAPK5; 0% in the assay with MARK1. The “%Inh” value with MARK2 was 0%; in the assay with MARK3, 0%; in the assay on MARK4, 0%; with MAST1, 12%; in the assay with MEK1, 0%; in the assay on MEK2 it was 0%. Also, the “%Inh” value stood at 13% with MEK3 and 0% in the assay on MEK4.
For `Cc1cccc2c(-c3ccncc3)c(-c3ccc(F)cc3)nn12.Cl` [GW461487], the “%Inh” value with MAP3K15 stood at 100%; in the assay on MAP3K1 it was 13%; with MAP3K2, 19%; with MAP3K3, 0%; with MAP3K4, 20%; in the assay with MAP4K2, 0%. The “%Inh” value in the assay on MAP4K3 is recorded as 0%; with MAP4K4, 9%; in the assay with MAP4K5, 0%; in the assay on MAPKAPK2 (setting [1]), 0%; in the assay on MAPKAPK5 it was 0%; with MARK1, 0%. Moreover, the “%Inh” value came out at 0% in the assay on MARK2; 0% in the assay on MARK3; 0% with MARK4; 0% with MAST1; 39% in the assay on MEK1; 0% with MEK2. The “%Inh” value in the assay with MEK3 came to 0%; with MEK4, 52%.
For the molecule `c1ccc(Oc2ccc(Nc3ccnc4ccc(-c5ccccn5)cc34)cc2)cc1` [GW407034], the “%Inh” value stood at 0% in the assay with MAP3K15; 14% in the assay with MAP3K1; 14% in the assay on MAP3K2; 0% in the assay with MAP3K3; 17% in the assay with MAP3K4; 0% in the assay with MAP4K2. The “%Inh” value in the assay on MAP4K3 was determined as 11%; in the assay on MAP4K4, 21%; with MAP4K5 it was 13%; in the assay with MAPKAPK2 (setting [1]), 24%; in the assay with MAPKAPK5, 0%; in the assay on MARK1, 0%. Also, the “%Inh” value in the assay with MARK2 is reported as 0%; in the assay with MARK3, 0%; with MARK4, 0%; with MAST1 it was 2%; in the assay on MEK1, 85%; in the assay on MEK2 it was 66%. Also, the “%Inh” value in the assay on MEK3 stood at 0%; in the assay with MEK4, 16%.
Regarding `CN(c1ccc2c(c1)nc(NCc1ccc(F)cc1)n2C)c1ccnc(Nc2ccc(CS(C)(=O)=O)cc2)n1.Cl` [GW813244], the “%Inh” value came to 24% with MAP3K15; 26% with MAP3K1; 31% in the assay on MAP3K2; 23% in the assay with MAP3K3; 2% in the assay with MAP3K4; 0% with MAP4K2. Also, the “%Inh” value in the assay on MAP4K3 turned out to be 40%; in the assay on MAP4K4, 10%; in the assay on MAP4K5, 11%; in the assay on MAPKAPK2 (setting [1]), 0%; in the assay with MAPKAPK5 it was 0%; in the assay on MARK1 it was 0%. The “%Inh” value with MARK2 was found to be 0%; with MARK3, 0%; in the assay on MARK4, 8%; with MAST1 it was 19%; in the assay with MEK1, 14%; with MEK2, 37%. Also, the “%Inh” value in the assay on MEK3 is 27%; with MEK4, 40%.
Consider `O=c1[nH]cc(-c2ccc(O)cc2)c2sc(-c3ccncc3)cc12` [GSK1033723], for which the “%Inh” value was 0% with MAP3K15; 13% with MAP3K1; 7% in the assay on MAP3K2; 0% in the assay on MAP3K3; 0% with MAP3K4; 0% in the assay on MAP4K2. In addition, the “%Inh” value in the assay with MAP4K3, in the assay with MAP4K4, in the assay with MAP4K5, in the assay on MAPKAPK2 (setting [1]), with MAPKAPK5 and in the assay with MARK1 was 0% throughout. Moreover, the “%Inh” value in the assay on MARK2 is given as 0%; in the assay on MARK3, 0%; in the assay with MARK4, 1%; with MAST1, 0%; with MEK1 it was 0%; with MEK2, 0%. The “%Inh” value in the assay with MEK3 and in the assay on MEK4 was 0% in each case.
On to `CS(=O)c1ccc(-c2coc3ccc(-c4n[nH]c(=O)o4)cc23)cc1` (centres unmarked), for which the “%Inh” value in the assay on MAP3K15 was determined as 37%; in the assay with MAP3K1 it was 0%; in the assay on MAP3K2 it was 0%; in the assay on MAP3K3, 11%; in the assay with MAP3K4, 5%; in the assay with MAP4K2, 2%. The “%Inh” value in the assay on MAP4K3 amounted to 1%; in the assay with MAP4K4, 0%; in the assay on MAP4K5, 0%; with MAPKAPK2 (setting [1]), 0%; with MAPKAPK5 it was 11%; in the assay on MARK1, 15%. Moreover, the “%Inh” value with MARK2 came to 23%; in the assay with MARK3 it was 0%; in the assay with MARK4, 22%; in the assay with MAST1, 6%; in the assay with MEK1, 17%; with MEK2, 18%. Also, the “%Inh” value worked out at 25% in the assay on MEK3 and 43% in the assay on MEK4.
Consider `CC(C)c1nc(-c2cccc(NS(=O)(=O)c3ccccc3)c2)c(-c2ccnc(Nc3ccc4c(c3)CN(C)CC4)n2)s1` [GSK1649598], for which the “%Inh” value in the assay on MAP3K15 is 30%; with MAP3K1 it was 6%; with MAP3K2, 98.5%; in the assay on MAP3K3, 84%; in the assay with MAP3K4, 79%; with MAP4K2, 0%. Further, the “%Inh” value in the assay with MAP4K3 is recorded as 96.9%; in the assay with MAP4K4 it was 95.5%; in the assay with MAP4K5, 98.9%; in the assay with MAPKAPK2 (setting [1]), 0%; with MAPKAPK5, 0%; with MARK1 it was 31%. Besides, the “%Inh” value is reported as 0% in the assay with MARK2; 14% in the assay with MARK3; 3% in the assay with MARK4; 0% in the assay with MAST1; 52% in the assay on MEK1; 77% in the assay on MEK2. Further, the “%Inh” value in the assay on MEK3 came out at 17%; in the assay with MEK4, 99.5%.
`COc1ccc(Nc2nccc(N3CCC(NC(=O)c4cccc(C#N)c4)C3)n2)cc1` (centres unmarked) [GSK1379730]: the “%Inh” value with MAP3K15 was determined as 0%; with MAP3K1, 1%; in the assay on MAP3K2 it was 0%; in the assay with MAP3K3, 0%; in the assay with MAP3K4 it was 40%; with MAP4K2 it was 0%. Moreover, the “%Inh” value in the assay with MAP4K3 is on record as 0%; in the assay with MAP4K4, 16%; in the assay on MAP4K5, 10%; in the assay with MAPKAPK2 (setting [1]) it was 0%; with MAPKAPK5, 0%; in the assay on MARK1, 1%. Further, the “%Inh” value in the assay with MARK2 is recorded as 0%; in the assay with MARK3, 0%; with MARK4, 9%; in the assay with MAST1 it was 0%; with MEK1, 0%; with MEK2 it was 0%. Moreover, the “%Inh” value with MEK3 is given as 0%; in the assay with MEK4 it was 8%.
For `CCn1c(-c2nonc2N)nc2cncc(Br)c21` [SB-738004], the “%Inh” value with MAP3K15 is 18%; with MAP3K1 it was 10%; in the assay with MAP3K2, 0%; in the assay on MAP3K3 it was 0%; in the assay on MAP3K4 it was 3%; with MAP4K2, 40%. For the same molecule, the “%Inh” value with MAP4K3 worked out at 0%; in the assay on MAP4K4, 3%; in the assay with MAP4K5 it was 0%; in the assay on MAPKAPK2 (setting [1]), 10%; in the assay on MAPKAPK5, 0%; in the assay with MARK1 it was 0%. Besides, the “%Inh” value was determined as 21% in the assay with MARK2; 0% in the assay with MARK3; 6% with MARK4; 53% in the assay on MAST1; 22% in the assay with MEK1; 29% with MEK2. In addition, the results for the “%Inh” value with MEK3 and in the assay with MEK4 were 49% and 0%, respectively.
Take `CSc1nccc(-c2c(-c3ccc(F)cc3)ncn2CCCN2CCOCC2)n1.Cl` [SB-217146]: the “%Inh” value in the assay on MAP3K15 was 0%; in the assay with MAP3K1, 0%; with MAP3K2, 23%; in the assay with MAP3K3 it was 1%; with MAP3K4, 0%; in the assay with MAP4K2, 0%. In addition, the “%Inh” value was determined as 0% with MAP4K3; 0% in the assay on MAP4K4; 0% in the assay on MAP4K5; 0% with MAPKAPK2 (setting [1]); 0% in the assay on MAPKAPK5; 15% in the assay with MARK1. The “%Inh” value is 0% in the assay with MARK2; 40% in the assay with MARK3; 20% in the assay on MARK4; 6% in the assay on MAST1; 30% in the assay with MEK1; 43% with MEK2. For the same molecule, the “%Inh” value in the assay with MEK3 was 33%; in the assay with MEK4, 16%.
